# Shown are actives, neighbours in structure and some others; about 9.3% of the full set was active somewhere.
# NPC1 promoter act – activates the NPC1 promoter. Huh7 NPC1 promoter luciferase reporter, 24 h. Potency, µM (series often up to 9.22 µM), for inactives: top-dose activation, usual class: activators. hit rate 2.4% among 320,000. AID 485313; further: % of control where 0% means no effect; nearly all actives have a fitted effect of over 60% in size
#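 Compounds in DMSO were transferred onto Huh7 NPC1-luciferase reporter cells pre-incubated 2 h; after 24 h at 37 °C, Amplite reagent was dispensed and luminescence recorded 10 min later.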
# FLuc modulator – counter-screen for miR-21 project: firefly luciferase inhibitors or activators. Potency, µM (series often up to 57.5 µM), for inactives: at the highest dose activity change, negative = inhibition, actives largely listed as inhibitors. hit rate 6.9% among 360,000. P08659. AID 588342. purified FLuc, Km substrates, luminescence inhibition;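 further: plate controls were vehicle for no effect and reference inhibitor for full effect; nearly all actives have a fitted effect of over 55% in size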
# Target sequence (P08659 whole entry, looked up): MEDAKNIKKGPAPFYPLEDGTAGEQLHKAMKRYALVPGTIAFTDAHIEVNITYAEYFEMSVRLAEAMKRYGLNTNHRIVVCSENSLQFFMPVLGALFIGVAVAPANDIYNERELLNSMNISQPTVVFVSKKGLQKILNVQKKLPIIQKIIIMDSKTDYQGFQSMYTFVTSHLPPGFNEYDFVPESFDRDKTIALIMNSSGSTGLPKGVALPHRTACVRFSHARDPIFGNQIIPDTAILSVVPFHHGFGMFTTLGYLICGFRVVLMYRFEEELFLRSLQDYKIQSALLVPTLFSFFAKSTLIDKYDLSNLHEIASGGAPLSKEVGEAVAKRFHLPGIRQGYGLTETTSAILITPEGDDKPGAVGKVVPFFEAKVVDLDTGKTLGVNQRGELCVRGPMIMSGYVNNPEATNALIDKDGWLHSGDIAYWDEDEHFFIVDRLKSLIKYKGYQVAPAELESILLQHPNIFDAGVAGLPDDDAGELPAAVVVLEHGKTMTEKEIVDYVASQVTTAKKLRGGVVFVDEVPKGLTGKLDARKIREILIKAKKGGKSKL
#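 Purified P. pyralis luciferase, 10 nM final, with Km-level 10 uM D-luciferin and 10 uM ATP in 50 mM Tris acetate pH 7.5, 10 mM Mg acetate, 0.01% Tween-20, 0.05% BSA; 6-point qHTS titration about 60 µM downward; luminescence read.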
# Rab9 prom act – activators of Rab9 promoter | Huh7 Rab9 promoter-luciferase reporter, luminescence, 24 h | Potency, µM (titrated, usually from 9.22 µM), without a hit: at the highest dose activation, negative = inhibition, most hits filed as activators | hit rate 2.8% among 320,000; further: % of control where 0% means no effect; nearly all actives have a fitted effect of over 60% in size
#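 Rab9 promoter-driven luciferase in stably transfected Huh7 cells; 1500 cells/well rested 2 h, exposed to compound in DMSO for 24 h at 37 °C, 5% CO2. Luminescence read 10 min after adding luciferase reagent at ambient temperature.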
# ELG1 DNA repair – inhibitors of ELG1-dependent DNA repair in HEK293T cells; hit rate 2.3% among 330,000; HEK293T ELG1-luciferase reporter, luminescence, 16 h; DNA damage induced by 5-fluorouridine; Potency, µM (top dose mostly 46.1 µM), without a hit: top-dose activity change, negative = inhibition, hits mostly inhibitors; further: on the % scale 0 is the no-effect control and ±100 the full control effect; nearly all actives have a fitted effect of over 55% in size
#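 5-Fluorouridine DNA damage + compound/DMSO, 2,000 cells/well, 16 h, 37 °C/5% CO2. ONE-Glo, 30 min RT, luminescence. Readout = decrease in reporter signal.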
# SMN2 splice up – increases expression of the SMN2 splice variant; Potency, µM (titrated, usually from 46.1 µM), for the others: at the top dose activity change, positive = activation, hits mostly activators; AID 1458; hit rate 2.8% among 210,000; HEK293 SMN2-luciferase splicing reporter, luminescence, 30-36 h; further: % of control where 0% means no effect; nearly all actives have a fitted effect of over 55% in size
#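 qHTS luciferase splicing reporter: luminescence rises when SMN2 exon 7 is included in transfected HEK293 cells. Compound exposure lasted 30-36 h at 37C, with 4.5 mM final sodium butyrate as control, followed by a ONE-Glo read.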
# ELG1 genotoxic – genotoxicity induction in ELG1-luciferase HEK293T cells; HEK293T ELG1-luciferase reporter, luminescence, 16 h; Potency, µM (highest dose often 46 µM), for the others: top-dose activity change, positive = activation, most hits filed as activators; hit rate 1.3% among 330,000; further: % of control where 0% means no effect; nearly all actives have a fitted effect of over 60% in size
#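 Cells (2,000/well) expressing the ELG1-luciferase fusion are dosed by pin tool and kept 16 hr at 37 °C, 5% CO2. Signal comes from ONE-Glo luciferase reagent after 30 min at room temperature.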
# ELG1 FLuc counter – luciferase inhibition in cell-free luciferin readout for ELG1 hits; shares compounds with ELG1 DNA repair; cell-free firefly luciferase luminescence counter-screen, ViewLux; Potency, µM (doses to about 46.1 µM), for inactives: at the highest dose activity change, negative = inhibition, most hits filed as inhibitors; hit rate 3% among 350; further: on the % scale 0 is the no-effect control and ±100 the full control effect
# ELG1-Luc inh – human ELG1 repair inhibition, luciferase-tagged ELG1 confirmation | shares compounds with ELG1 DNA repair | HEK293T ELG1-luciferase levels, luminescence; cells co-treated with 5-fluorouridine | Potency, µM (series often up to 46.1 µM), inactives show at the highest dose activity change, negative = inhibition, most hits filed as inhibitors | hit rate 68% among 670 | AID 624248; further: on the % scale 0 is the no-effect control and ±100 the full control effect; nearly all actives have a fitted effect of over 55% in size
# ELG1-Luc MMS – inhibits ELG1-dependent repair under MMS stimulation in HEK293T cells. shares compounds with ELG1 DNA repair. HEK293T luciferase-tagged ELG1 level, MMS stimulated. Potency, µM (series often up to 46.1 µM), for the others: at the top dose activity change, negative = inhibition, usual class: inhibitors. hit rate 53% among 670; further: on the % scale 0 is the no-effect control and ±100 the full control effect; nearly all actives have a fitted effect of over 60% in size
# ELG1 5FU viab – confirmation of ELG1 repair inhibitors: viability with 5FU; shares compounds with ELG1 DNA repair; cell viability with 5-FU, ELG1-dependent repair; 670 tested, under 10 active; AID 624250; Potency, µM (doses to about 46.1 µM), for the others: top-dose activity change, negative = viability loss, most hits filed as cytotoxic;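 further: ELG1-luc HEK293T cells cotreated with 5-fluorouridine at 10 µM final; viability measured 16 h after compound addition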
# ELG1 MMS cell – confirmation of ELG1 repair inhibitors: viability with MMS | shares compounds with ELG1 DNA repair | Cell viability with MMS, ELG1-dependent DNA repair | Potency, µM (top dose mostly 46.1 µM), for the others: at the highest dose activity change, negative = viability loss, most hits filed as cytotoxic | hit rate 33% among 670 | AID 624251;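 further: ELG1-luc HEK293T cells co-treated with 10 µM MMS; viability read 16 h after compound addition; on the % scale 0 is the no-effect control and ±100 the full control effect; nearly all actives have a fitted effect of over 60% in size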
# ELG1 unstim viab – counter-screen for ELG1 repair inhibitors: unstimulated cell viability | Potency, µM (doses to about 45.9 µM), without a hit: top-dose activity change, negative = loss of viability, most hits filed as cytotoxic | hit rate 8% among 900 | shares compounds with ELG1 DNA repair | cell viability counter-screen, unstimulated, luminescence | AID 624252;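 further: compound exposure lasted 16 hours before reading; on the % scale 0 is the no-effect control and ±100 the full control effect; nearly all actives have a fitted effect of over 55% in size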
# FLuc biochem – inhibits purified firefly luciferase, counter-screen for ELG1 hits; shares compounds with ELG1 DNA repair; purified firefly luciferase, luminescence counter-screen; Potency, µM (titrated, usually from 57.5 µM), for the others: top-dose activity, negative = inhibition, actives largely listed as inhibitors; hit rate 10% among 350; AID 624253; further: on the % scale 0 is the no-effect control and ±100 the full control effect
# * marks the source's active call; other numbers are inactive results; ? = inconclusive; / = no result given; [ ] = remark or other dose. The call rests on the fitted dose curve; in most records, active means well fitted curve in the direction sought with a large enough effect; inconclusive means small, poorly fitted or top-dose-only effect, or another doubt; inactive means no such curve, though single readings can be large; an effect the other way counts as inactive or inconclusive. Potency means the concentration at half of the fitted maximal effect.
SMILES,NPC1 promoter act,FLuc modulator,Rab9 prom act,ELG1 DNA repair,SMN2 splice up,ELG1 genotoxic,ELG1-Luc inh,ELG1-Luc MMS,ELG1 5FU viab,ELG1 MMS cell,ELG1 unstim viab,others
COC(=O)c1ccc(Cn2nnc3ccccc32)cc1,-2%,4%,-2%,-2%,/,0%,/,/,/,/,/,
Cc1cc(NC(=O)c2cnn3c(C(F)(F)F)cc(-c4ccccc4)nc23)no1,-4%,3%,-1%,7.3µM*,-21%,3%,5µM*,?,10%,?,?,ELG1 FLuc counter=98%;FLuc biochem=-4%
CC(C)c1nc2sc3c(NCc4ccco4)ncnc3c2c2c1COC(C)(C)C2,-5%,0%,8%,?,-28%,-3%,11µM*,13%,?,-2%,?,ELG1 FLuc counter=21%;FLuc biochem=-3%
COc1cccc(-n2cnc3c(sc4nc(N5CCOCC5)c5c(c43)CCCC5)c2=O)c1,-14%,1%,-10%,4%,-32%,-1%,/,/,/,/,/,
Cc1ccc2c(c1)C/C(=C/c1ccc(N(C)C)cc1)C2=O,/,/,/,/,/,/,/,/,/,/,0%,
COCC(=O)n1nc(-c2ccc(C)cc2)nc1NCc1ccc(F)cc1,16%,-18%,23%,?,?,18%,/,/,/,/,/,
COc1ccc(-c2cc(=O)oc3c(C)c(OC(=O)c4cccs4)ccc23)cc1,-3%,-1%,-6%,4.1µM*,-18%,-13%,4.4µM*,?,-4%,-2%,-6%,
Cc1cccc(NC(=O)C2CCN(S(=O)(=O)c3c(C)noc3/C=C/c3ccco3)CC2)c1C,/,0%,/,/,-4%,/,/,/,/,/,/,
CC(=O)Nc1ccc(NC(=O)CSc2nc3ccccc3o2)cc1,14%,-2%,3%,?,20%,7%,/,/,/,/,/,
Cn1c(=O)c2c(ncn2CC(=O)OCCCC(=O)c2ccc(Br)cc2)n(C)c1=O,/,/,/,?,/,-1%,?,2.5µM*,-2%,2.2µM*,?,ELG1 FLuc counter=-3%;FLuc biochem=2%
COc1ccc(/C=C/c2ccc3ccccc3n2)c(OC)c1,/,/,/,/,/,/,/,/,/,/,-25%,ELG1 FLuc counter=-9%;FLuc biochem=?
Cc1ccc2cc(CN(CC3CCCO3)C(=S)Nc3ccccc3)c(=O)[nH]c2c1C (stereo unspecified),-25%,3%,-15%,4.6µM*,?,-10%,4µM*,?,?,0%,?,
N/C(=N\O)C1COc2ccccc2O1 (stereo unspecified),-7%,-1%,-3%,17%,-12%,6%,/,/,/,/,/,
Cc1cc(NC(=O)Cc2ccccc2)c2ccccc2n1,-25%,-4%,-30%,?,-101%,0%,?,2µM*,1%,2.5µM*,?,
c1ccc(Cn2c(SCc3nc4ccccc4s3)nnc2-c2ccco2)cc1,11%,-13%,4%,?,-3%,-1%,/,/,/,/,/,
Fc1ccc(Nc2nc(-c3ccncc3)nc3ccccc23)cc1F,7%,3%,-2%,1.8µM*,-5%,-1%,1.4µM*,?,?,-7%,?,ELG1 FLuc counter=2%;FLuc biochem=4%
Cc1cc(NC(=O)CSc2nnc(CNC(=O)c3c(F)cccc3F)o2)no1,2%,3%,1%,-2%,/,0%,/,/,/,/,/,
COc1cc2nc(NCC3CCCO3)n3nc(-c4cccnc4)nc3c2cc1OC (stereo unspecified),-2%,-1%,2%,2.3µM*,23%,-4%,4µM*,18µM*,?,5%,-11%,
Cc1ccc(NC(=O)c2sc3nc(N4CCOCC4)c4c(c3c2N)CC(C)(C)OC4)cc1,-15%,1%,-8%,?,/,7%[9.26 µM],/,/,/,/,/,
O=C(CSc1nnc(-c2ccco2)o1)c1ccc([N+](=O)[O-])cc1,5%,-2%,-1%,-1%,/,0%,/,/,/,/,/,
CSCC[C@H](NC(=O)OC(C)(C)C)C(=O)N1CCC(C(=O)N[C@@H](Cc2c[nH]c3ccccc23)C(=O)O)CC1,0%,0%,0%,2%,/,0%,/,/,/,/,/,
CCOC(=O)c1cnc(-n2nc(C)cc2C)nc1Nc1ccc(O)cc1,-26%,1%,-35%,4.1µM*,/,-9%,3.5µM*,2.5µM*,-3%,2.8µM*,?,
Cc1ccc(C)c(N2CCN(S(=O)(=O)c3cc(C(=O)Nc4ccccc4C(F)(F)F)ccc3F)CC2)c1,/,2%,/,/,/,/,/,/,/,/,/,
O=C(c1ccc(-c2cc3ccccc3oc2=O)cc1)N1CCN(c2ccc(Cl)cc2[N+](=O)[O-])CC1,-6%,2%,-4%,4.6µM*,-37%,-3%,5µM*,-7%,?,?,?,
Cc1cc(C)nc(NN2C(=O)C=CC2=O)n1,-6%,-24%,-1%,-1%,/,-5%,/,/,/,/,/,
CC(C)c1ccc(N(CC(=O)NCCCN2CCOCC2)S(=O)(=O)c2ccccc2)cc1,0%,2%,-5%,?,/,0%,/,/,/,/,/,
O=C1C[C@H](c2ccc(O)cc2)Oc2cc(O[C@@H]3O[C@H](CO)[C@@H](O)[C@H](O)[C@H]3O)cc(O[C@@H]3O[C@H](CO)[C@@H](O)[C@H](O)[C@H]3O)c21,/,/,/,?,/,2%,/,/,/,/,/,

# Screens (PubChem)
